Data published in the supplement of paper PMC10849652.
Of roughly 7,900 targets only a part is listed; those with a hit were picked by preference. About 0.6% of all pairs of compound and target were hits.

Chain of UniProt O76094 (O76094 whole entry, looked up): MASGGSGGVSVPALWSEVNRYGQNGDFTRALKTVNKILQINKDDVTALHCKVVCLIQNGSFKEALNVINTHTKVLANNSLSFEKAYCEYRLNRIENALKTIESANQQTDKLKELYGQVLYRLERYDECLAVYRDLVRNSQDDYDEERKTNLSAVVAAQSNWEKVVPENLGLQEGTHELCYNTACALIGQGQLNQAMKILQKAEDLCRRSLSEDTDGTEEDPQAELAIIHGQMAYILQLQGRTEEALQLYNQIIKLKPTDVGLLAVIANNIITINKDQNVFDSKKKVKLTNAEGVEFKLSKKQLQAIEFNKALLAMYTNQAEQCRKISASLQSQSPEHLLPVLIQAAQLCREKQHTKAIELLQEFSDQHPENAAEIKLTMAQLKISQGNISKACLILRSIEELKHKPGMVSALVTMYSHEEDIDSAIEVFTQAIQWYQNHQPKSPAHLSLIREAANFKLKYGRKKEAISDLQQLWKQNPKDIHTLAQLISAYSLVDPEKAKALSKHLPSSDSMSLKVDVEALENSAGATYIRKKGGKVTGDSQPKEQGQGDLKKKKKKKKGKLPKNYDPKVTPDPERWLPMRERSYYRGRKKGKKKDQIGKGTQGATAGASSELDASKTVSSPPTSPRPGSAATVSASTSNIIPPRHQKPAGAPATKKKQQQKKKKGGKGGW
Chain of UniProt O75663 (O75663 whole entry, looked up): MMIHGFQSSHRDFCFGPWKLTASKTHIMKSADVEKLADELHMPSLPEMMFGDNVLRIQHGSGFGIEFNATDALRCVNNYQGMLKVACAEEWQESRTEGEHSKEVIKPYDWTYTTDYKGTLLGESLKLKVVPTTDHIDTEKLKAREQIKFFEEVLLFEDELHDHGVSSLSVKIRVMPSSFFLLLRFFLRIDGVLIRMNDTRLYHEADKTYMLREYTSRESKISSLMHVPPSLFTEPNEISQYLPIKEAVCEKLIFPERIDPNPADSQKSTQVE
Chain of UniProt Q9H2G2 (Q9H2G2 whole entry, looked up): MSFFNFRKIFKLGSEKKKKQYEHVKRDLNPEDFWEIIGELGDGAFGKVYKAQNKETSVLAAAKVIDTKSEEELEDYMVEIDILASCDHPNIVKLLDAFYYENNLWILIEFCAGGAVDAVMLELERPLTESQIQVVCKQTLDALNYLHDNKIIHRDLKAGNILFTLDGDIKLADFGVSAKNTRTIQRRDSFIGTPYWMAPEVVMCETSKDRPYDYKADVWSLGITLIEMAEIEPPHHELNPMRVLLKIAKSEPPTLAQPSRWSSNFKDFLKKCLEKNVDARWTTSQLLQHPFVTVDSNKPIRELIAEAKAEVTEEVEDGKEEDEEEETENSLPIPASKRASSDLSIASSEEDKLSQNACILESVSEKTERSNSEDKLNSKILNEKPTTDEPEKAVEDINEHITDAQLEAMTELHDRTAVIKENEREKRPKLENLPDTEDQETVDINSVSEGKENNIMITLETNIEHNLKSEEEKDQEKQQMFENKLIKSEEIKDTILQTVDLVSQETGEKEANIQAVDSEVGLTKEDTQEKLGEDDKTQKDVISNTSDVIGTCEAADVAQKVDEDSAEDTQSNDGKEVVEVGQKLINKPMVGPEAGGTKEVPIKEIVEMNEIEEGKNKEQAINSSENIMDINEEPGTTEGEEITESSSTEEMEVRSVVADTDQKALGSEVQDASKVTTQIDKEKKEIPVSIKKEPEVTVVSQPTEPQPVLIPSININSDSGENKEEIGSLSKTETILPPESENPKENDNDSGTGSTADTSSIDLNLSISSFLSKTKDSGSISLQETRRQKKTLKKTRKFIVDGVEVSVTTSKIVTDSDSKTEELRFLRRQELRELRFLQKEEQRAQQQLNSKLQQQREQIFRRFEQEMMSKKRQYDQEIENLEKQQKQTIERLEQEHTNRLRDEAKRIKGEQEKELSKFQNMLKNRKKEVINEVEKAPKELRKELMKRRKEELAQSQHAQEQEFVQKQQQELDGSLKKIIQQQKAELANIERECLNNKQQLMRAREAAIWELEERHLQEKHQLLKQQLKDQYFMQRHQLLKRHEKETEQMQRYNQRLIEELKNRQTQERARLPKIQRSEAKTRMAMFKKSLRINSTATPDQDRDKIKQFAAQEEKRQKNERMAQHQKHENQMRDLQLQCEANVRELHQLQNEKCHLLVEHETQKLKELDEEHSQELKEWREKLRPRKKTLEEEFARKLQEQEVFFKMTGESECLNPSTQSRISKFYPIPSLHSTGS
Chain of UniProt Q8TCT7 (Q8TCT7 whole entry, looked up): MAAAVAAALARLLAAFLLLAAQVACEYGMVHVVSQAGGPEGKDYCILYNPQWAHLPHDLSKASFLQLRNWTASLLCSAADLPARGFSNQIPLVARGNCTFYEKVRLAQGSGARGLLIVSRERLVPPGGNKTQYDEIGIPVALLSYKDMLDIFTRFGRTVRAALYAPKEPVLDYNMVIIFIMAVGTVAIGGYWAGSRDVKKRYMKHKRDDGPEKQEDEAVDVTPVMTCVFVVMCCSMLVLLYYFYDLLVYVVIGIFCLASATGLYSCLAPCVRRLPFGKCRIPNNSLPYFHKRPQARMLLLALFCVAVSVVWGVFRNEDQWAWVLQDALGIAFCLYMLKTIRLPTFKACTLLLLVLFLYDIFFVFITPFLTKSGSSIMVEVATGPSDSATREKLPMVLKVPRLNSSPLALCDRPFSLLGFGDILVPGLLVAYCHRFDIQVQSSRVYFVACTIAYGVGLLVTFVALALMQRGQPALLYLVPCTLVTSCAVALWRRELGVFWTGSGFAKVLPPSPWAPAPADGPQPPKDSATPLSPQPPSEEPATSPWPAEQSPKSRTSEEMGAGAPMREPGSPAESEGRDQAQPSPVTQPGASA
Chain of UniProt Q9UP52 (Q9UP52 whole entry, looked up): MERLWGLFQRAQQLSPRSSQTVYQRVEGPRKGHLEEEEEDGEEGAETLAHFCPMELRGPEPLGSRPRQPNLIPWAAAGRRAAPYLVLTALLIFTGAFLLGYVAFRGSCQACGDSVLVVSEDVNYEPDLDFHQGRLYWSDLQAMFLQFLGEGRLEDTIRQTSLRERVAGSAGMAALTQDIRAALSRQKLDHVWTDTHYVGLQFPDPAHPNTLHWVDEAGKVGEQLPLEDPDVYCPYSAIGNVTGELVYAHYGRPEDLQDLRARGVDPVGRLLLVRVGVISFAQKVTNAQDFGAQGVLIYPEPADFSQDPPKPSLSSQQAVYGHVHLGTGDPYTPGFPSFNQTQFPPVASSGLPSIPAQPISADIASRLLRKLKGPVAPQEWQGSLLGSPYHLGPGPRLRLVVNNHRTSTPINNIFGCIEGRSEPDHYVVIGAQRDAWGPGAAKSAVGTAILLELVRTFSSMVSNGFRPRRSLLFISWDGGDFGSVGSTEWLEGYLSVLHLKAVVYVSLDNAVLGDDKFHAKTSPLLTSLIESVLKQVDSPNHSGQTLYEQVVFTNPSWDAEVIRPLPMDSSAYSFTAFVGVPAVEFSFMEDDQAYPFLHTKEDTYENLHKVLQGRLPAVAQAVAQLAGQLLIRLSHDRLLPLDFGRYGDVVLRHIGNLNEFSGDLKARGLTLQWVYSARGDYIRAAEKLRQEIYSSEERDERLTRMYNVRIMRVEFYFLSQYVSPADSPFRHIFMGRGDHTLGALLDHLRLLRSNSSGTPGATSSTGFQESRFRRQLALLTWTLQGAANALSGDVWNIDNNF
Chain of UniProt Q658P3 (Q658P3 whole entry, looked up): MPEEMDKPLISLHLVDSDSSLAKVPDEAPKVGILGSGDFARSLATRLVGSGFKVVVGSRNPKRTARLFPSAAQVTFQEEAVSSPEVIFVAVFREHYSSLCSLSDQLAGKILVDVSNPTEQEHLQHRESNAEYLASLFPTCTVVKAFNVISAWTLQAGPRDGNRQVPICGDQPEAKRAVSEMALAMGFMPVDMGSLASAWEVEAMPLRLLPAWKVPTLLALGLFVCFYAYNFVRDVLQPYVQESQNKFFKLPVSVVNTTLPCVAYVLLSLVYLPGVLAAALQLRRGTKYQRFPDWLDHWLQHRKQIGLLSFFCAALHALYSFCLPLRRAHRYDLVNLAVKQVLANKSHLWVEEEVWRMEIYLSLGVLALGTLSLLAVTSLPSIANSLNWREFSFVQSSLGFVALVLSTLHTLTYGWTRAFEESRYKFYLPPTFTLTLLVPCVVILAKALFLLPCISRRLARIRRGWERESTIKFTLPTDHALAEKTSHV
Chain of UniProt Q8IWZ8 (Q8IWZ8 whole entry, looked up): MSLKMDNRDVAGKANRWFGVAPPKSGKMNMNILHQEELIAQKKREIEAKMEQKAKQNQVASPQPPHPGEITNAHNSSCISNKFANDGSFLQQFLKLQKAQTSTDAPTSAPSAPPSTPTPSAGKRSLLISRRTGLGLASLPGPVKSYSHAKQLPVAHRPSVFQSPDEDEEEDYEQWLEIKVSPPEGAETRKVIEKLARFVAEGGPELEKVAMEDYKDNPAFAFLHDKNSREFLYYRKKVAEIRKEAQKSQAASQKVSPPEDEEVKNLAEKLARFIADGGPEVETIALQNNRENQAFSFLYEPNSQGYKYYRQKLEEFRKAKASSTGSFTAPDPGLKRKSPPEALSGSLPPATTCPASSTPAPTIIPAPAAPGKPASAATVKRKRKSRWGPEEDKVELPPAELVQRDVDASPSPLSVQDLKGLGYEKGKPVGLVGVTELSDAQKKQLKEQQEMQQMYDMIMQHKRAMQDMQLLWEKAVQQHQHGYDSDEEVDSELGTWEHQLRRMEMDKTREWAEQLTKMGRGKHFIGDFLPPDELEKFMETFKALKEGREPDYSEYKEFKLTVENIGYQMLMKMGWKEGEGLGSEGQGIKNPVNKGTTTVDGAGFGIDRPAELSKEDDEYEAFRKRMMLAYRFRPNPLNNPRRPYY
Chain of UniProt Q15526 (Q15526 whole entry, looked up): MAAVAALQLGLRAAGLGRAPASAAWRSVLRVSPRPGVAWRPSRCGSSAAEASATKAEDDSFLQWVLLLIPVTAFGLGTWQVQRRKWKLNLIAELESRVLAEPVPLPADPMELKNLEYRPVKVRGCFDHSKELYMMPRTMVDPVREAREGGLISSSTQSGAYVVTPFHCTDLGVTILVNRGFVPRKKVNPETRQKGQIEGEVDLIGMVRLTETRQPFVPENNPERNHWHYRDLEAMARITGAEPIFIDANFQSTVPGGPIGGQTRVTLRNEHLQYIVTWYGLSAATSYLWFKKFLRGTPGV

What follows are targets tested with C1COCCN1CCN2C3=CC=CC=C3N=C2NC(=O)C4=CC(=CC=C4)[N+](=O)[O-] [IRAK-1-4 Inhibitor I] (assay: log2 fold change, soluble protein after heating vs DMSO (PISA); higher = thermal stabilisation; K562 cells, 10 uM, 30 min; active = over 0.2 and 3.5 SD of the protein, either way, in both replicates (recomputed)).
In short: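 Soluble protein was quantified by TMTpro 16plex LC-MS/MS after channel sums were equalised. It was obtained as the supernatant after 21,000xg for 90 min from pooled aliquots of K562 cells (2×10^6 cells/mL, 10 μM compound, 30 min) heated for 3 min across 48°C-58°C and extracted in PBS with 0.5% NP-40 at 4°C. Thermal stability values are relative to control samples and come from duplicates. They are given as log2 fold changes.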
SPPL2B (UniProt Q8TCT7) was tested, and the log2 fold change was -0.004 (inactive). In the case of STK4 (UniProt Q13043), the log2 fold change was -0.012 (inactive). SMG1 (UniProt Q96Q15) was tested, and the log2 fold change was -0.088 (inactive). In the case of STK38L (UniProt Q9Y2H1), the log2 fold change was -0.084 (inactive). For TGFBRAP1 (UniProt Q8WUH2), the log2 fold change was -0.088 (inactive). For SLC9A6 isoform 2 (UniProt Q92581), the log2 fold change was 0.052 (inactive). With SLC35A1 (UniProt P78382) the log2 fold change was -0.057 (inactive). TFR2 (UniProt Q9UP52) was tested, and the log2 fold change was 0.018 (inactive). For TERF2IP (UniProt Q9NYB0), the log2 fold change was -0.023 (inactive). For SUGP1 (UniProt Q8IWZ8), the log2 fold change was 0.008 (inactive). SURF1 (UniProt Q15526) was tested, and the log2 fold change was 0.021 (inactive). With STARD7 (UniProt Q9NQZ5) the log2 fold change was -0.012 (inactive). STEAP3 isoform 2 (UniProt Q658P3) was tested, and the log2 fold change was -0.002 (inactive). ST6GAL1 (UniProt P15907) was tested, and the log2 fold change was -0.01 (inactive). SPIRE1 (UniProt Q08AE8) was tested, and the log2 fold change was -0.065 (inactive). SLC27A1 (UniProt Q6PCB7) was tested, and the log2 fold change was 0.052 (inactive). With SPG21 (UniProt Q9NZD8) the log2 fold change was -0.042 (inactive). With SRP72 (UniProt O76094) the log2 fold change was -0.119 (inactive). SLC38A7 (UniProt Q9NVC3) was tested, and the log2 fold change was 0.035 (inactive). In the case of SLK isoform 2 (UniProt Q9H2G2), the log2 fold change was -0.008 (inactive). With TIPRL (UniProt O75663) the log2 fold change was -0.011 (inactive). For STX17 (UniProt P56962), the log2 fold change was -0.062 (inactive). In the case of STIM1 (UniProt Q13586), the log2 fold change was 0.006 (inactive).
